The source of these data is PubChem BioAssay.

The nature of experiment [1]: antimalarial activity against Dd2 strain (AID 2302;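 active means growth inhibition above 50% at the single 2 µM test dose, taken to imply half-maximal potency below 2 µM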;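 further: 0% = DMSO untreated growth and 100% = chloroquine plus artemisinin killed control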). The following applies: P. falciparum Dd2 in RBCs, LDH growth readout, 72 h; at 2 µM; active compounds read high.
Experiment [2] in a line: human hepatoma cell viability loss – ATP luminescence, cytotoxicity control for P. falciparum antimalarial project, primary screen (AID 2303;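 active means inhibition above 50%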;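 further: 0% = DMSO wells and 100% = digitonin-killed cells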). To be noted: HepG2 viability, 24-48 h, at 10 µM, active compounds read high.
In experiment [3] the target is L-lactate dehydrogenase (Plasmodium falciparum (isolate CDC / Honduras)) (UniProt Q27743). Description: PfLDH activity inhibition – cell lysate, 3D7 strain, counter-screen for P. falciparum growth inhibition project (AID 2304).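 Further: 0% = vehicle and 100% = reference inhibitor.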 The following applies: P. falciparum 3D7 crude extract, LDH APAD/NBT absorbance; at 2 µM; active compounds read high.
L-lactate dehydrogenase (Plasmodium falciparum (isolate CDC / Honduras)), sequence (Q27743 whole entry, looked up): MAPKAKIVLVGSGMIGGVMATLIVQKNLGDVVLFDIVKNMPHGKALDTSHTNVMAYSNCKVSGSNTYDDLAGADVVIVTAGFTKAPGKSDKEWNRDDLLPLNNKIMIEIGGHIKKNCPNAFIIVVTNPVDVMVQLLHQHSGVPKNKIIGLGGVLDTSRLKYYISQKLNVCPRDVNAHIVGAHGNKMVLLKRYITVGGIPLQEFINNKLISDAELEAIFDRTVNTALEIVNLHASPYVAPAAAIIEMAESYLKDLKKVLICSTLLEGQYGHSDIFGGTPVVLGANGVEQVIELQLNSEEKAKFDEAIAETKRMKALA
Experiment [4] is described as follows: inhibition of 3D7 malaria parasite growth – strain 3D7 (AID 2306).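 Further: 0% = DMSO wells and 100% = chloroquine plus artemisinin control wells.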 To be noted: P. falciparum 3D7 erythrocytic growth, LDH absorbance, 72 h; at 2 µM; active compounds read high.
The target in experiment [5] is Calcium-dependent protein kinase 1 (Plasmodium falciparum (isolate 3D7)) (UniProt P62344). The experiment can be described thus: PfCDPK1 kinase inhibitors, biochemical, TCAMS library (AID 1159585; cut-off not given, nearly all actives have IC50 up to about 0.98 µM;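 further: inhibitors leave more ATP so luminescence rises with inhibition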). The following applies: recombinant PfCDPK1, Kinase-Glo ATP depletion luminescence. (In general: In Kinase-Glo more light means more ATP remaining.)
Calcium-dependent protein kinase 1 (Plasmodium falciparum (isolate 3D7)), sequence (P62344 whole entry, looked up): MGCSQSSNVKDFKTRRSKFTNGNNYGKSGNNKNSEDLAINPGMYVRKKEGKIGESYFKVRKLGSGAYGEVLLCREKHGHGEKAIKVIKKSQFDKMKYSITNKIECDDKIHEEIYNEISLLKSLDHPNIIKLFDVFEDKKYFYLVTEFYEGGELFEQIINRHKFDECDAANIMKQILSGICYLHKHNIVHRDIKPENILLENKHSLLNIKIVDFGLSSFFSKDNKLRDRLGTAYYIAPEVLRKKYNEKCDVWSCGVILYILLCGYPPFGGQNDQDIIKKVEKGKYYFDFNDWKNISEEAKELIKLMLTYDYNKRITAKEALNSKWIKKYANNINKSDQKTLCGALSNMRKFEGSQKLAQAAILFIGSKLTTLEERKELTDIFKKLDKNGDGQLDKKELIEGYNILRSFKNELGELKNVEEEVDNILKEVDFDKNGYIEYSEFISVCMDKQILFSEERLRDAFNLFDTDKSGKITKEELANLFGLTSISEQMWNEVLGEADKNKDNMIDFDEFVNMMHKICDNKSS
Experiment [6] addresses Plasmodium falciparum protein kinase 6 (PK6, PF3D7_1337100) (UniProt Q8IDW1). Description: PfPK6 kinase inhibitors, biochemical, TCAMS library (AID 1159586). The following applies: recombinant PfPK6, Kinase-Glo ATP depletion luminescence.
For experiment [7], the target named is Protein kinase 7 (PK7), Plasmodium falciparum 3D7 (PF3D7_0213400) (UniProt Q7YTF7). The experiment can be described thus: inhibition of Plasmodium PK7 catalytic activity – biochemical, TCAMS antimalarial set, Kinase-Glo luminescence (AID 1159587). To be noted: recombinant PfPK7, Kinase-Glo ATP depletion luminescence.
Protein kinase 7 (PK7), Plasmodium falciparum 3D7 (PF3D7_0213400), sequence (Q7YTF7 1-343): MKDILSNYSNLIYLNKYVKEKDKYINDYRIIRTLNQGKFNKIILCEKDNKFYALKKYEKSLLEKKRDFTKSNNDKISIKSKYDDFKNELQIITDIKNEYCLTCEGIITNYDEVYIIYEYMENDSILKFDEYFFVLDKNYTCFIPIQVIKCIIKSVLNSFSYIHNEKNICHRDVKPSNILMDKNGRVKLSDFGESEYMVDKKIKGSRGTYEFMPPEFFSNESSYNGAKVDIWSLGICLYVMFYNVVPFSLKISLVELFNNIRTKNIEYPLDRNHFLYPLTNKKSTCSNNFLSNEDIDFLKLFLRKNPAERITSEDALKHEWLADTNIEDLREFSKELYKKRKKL
The target in experiment [8] is Calcium-dependent protein kinase 4 (Plasmodium falciparum (isolate 3D7)) (UniProt Q8IBS5). The experiment can be described thus: PfCDPK4 kinase inhibitors, biochemical, TCAMS library (AID 1159588; cut-off not given, nearly all actives have IC50 up to about 0.91 µM). The following applies: recombinant PfCDPK4, Kinase-Glo ATP depletion luminescence.
Calcium-dependent protein kinase 4 (Plasmodium falciparum (isolate 3D7)), sequence (Q8IBS5 whole entry, looked up): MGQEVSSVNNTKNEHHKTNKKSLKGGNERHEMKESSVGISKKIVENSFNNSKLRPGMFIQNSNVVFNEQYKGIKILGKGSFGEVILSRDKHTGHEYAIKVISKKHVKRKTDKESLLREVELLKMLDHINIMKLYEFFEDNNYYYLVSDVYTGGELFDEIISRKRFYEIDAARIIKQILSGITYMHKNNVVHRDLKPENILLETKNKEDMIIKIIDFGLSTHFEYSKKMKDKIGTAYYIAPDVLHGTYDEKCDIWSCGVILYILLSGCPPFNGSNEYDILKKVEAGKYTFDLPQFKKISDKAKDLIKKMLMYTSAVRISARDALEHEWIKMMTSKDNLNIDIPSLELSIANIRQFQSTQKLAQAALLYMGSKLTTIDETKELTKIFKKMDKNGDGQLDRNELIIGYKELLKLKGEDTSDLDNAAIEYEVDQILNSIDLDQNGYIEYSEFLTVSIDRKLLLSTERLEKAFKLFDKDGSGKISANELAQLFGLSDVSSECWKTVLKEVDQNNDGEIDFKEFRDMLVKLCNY

As a reminder, the inhibition is the relative decrease from the control value, in per cent.

Values without a mark were called inactive. For part of these data: Potency and affinity values are given separately. The source made the active and inactive calls. Unless noted, how the calls were made is not given here.

Plasmodium falciparum protein kinase 6 (PK6, PF3D7_1337100), sequence (Q8IDW1 1-305): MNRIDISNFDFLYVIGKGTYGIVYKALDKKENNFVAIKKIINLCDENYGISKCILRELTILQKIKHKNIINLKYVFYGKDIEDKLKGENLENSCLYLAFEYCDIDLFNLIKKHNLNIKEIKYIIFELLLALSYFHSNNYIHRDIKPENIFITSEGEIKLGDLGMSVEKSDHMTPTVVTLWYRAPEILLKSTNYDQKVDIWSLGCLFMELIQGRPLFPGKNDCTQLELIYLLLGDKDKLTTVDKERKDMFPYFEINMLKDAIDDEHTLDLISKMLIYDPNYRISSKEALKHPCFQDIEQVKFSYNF

In the case of `Cc1cccc2[nH]c(-c3ccc(-c4cccc(NC(=O)c5cnccc5C(F)(F)F)c4)cc3)nc12`, the growth inhibition in experiment [1] is 13%; in experiment [4], 84% (active). Moreover, the values for the inhibition in experiment [2] and in experiment [3] were 25% and 0%, respectively. In addition, the result in experiment [5], in experiment [6], in experiment [7] and in experiment [8] was inactive.

Consider `CN1CCN(c2cccc(-c3nnc(-c4ccc(OCC(=O)NCc5ccc(C(F)(F)F)cc5)c([N+](=O)[O-])c4)o3)c2)CC1`, for which the results for the growth inhibition in experiment [1] and in experiment [4] were 44% and 90% (active), respectively. Besides, the inhibition is 35% in experiment [2] and -4% in experiment [3]. In addition, the outcome in experiment [5], in experiment [6], in experiment [7] and in experiment [8] was inactive.

With `Fc1ccc(-c2cncc(-c3ccc(F)cc3)n2)cc1`, the growth inhibition in experiment [1] was 94% (active); in experiment [4], 99% (active). Also, the inhibition in experiment [2] was 7%; in experiment [3], 2%. In addition, the outcome in experiment [5], in experiment [6], in experiment [7] and in experiment [8] was inactive.

`Cc1ccc(C)c(S(=O)(=O)Nc2ccc(Br)cc2C(=O)Nc2cccc(C(F)(F)F)c2)c1`: the growth inhibition in experiment [1] is 98% (active); in experiment [4] it was 81% (active). The results for the inhibition in experiment [2] and in experiment [3] were 56% (active) and -7%, respectively. For the same compound, the outcome in experiment [5], in experiment [6], in experiment [7] and in experiment [8] was inactive.

On to `COc1ccc(N2CCN(CCCCNC(=O)c3ccc(/C=C/c4ccc(Cl)c(Cl)c4)cc3)CC2)c(OC)c1`, for which the figures for the growth inhibition in experiment [1] and in experiment [4] were 51% (active) and 101% (active), respectively. Further, the inhibition is 51% (active) in experiment [2] and -8% in experiment [3]. Besides, the result in experiment [5], in experiment [6], in experiment [7] and in experiment [8] was inactive.

For the compound `c1cc(CN2CCC(CCN3CCCCC3)CC2)cc(-c2cccc(-c3nc4ccccc4[nH]3)c2)c1`, the growth inhibition in experiment [1] is 101% (active); in experiment [4], 100% (active). In addition, the inhibition in experiment [2] was 95% (active); in experiment [3], -3%. The result in experiment [5], in experiment [6], in experiment [7] and in experiment [8] was inactive.

`COCCCn1c(=N)c(C(=O)NCCc2ccc(OC)cc2)cc2c(=O)n3cccc(C)c3nc21`: the values for the growth inhibition in experiment [1] and in experiment [4] were 33% and 95% (active), respectively. Moreover, the inhibition in experiment [2] was 18%; in experiment [3], -1%. For the same compound, the result in experiment [5], in experiment [6], in experiment [7] and in experiment [8] was inactive.

As for `CC(C)(C)OC(=O)NCCc1cccc(-c2c[nH]c3ncc(-c4cccc(NS(C)(=O)=O)c4)cc23)c1`, the values for the growth inhibition in experiment [1] and in experiment [4] were 71% (active) and 97% (active), respectively. Also, the inhibition in experiment [2] was 16%; in experiment [3] it was -3%. Besides, the result in experiment [5], in experiment [6], in experiment [7] and in experiment [8] was inactive.

Take `Cc1cc(NCCc2ccccc2)nc(/N=C(\N)Nc2ccccc2Cl)n1`: the figures for the growth inhibition in experiment [1] and in experiment [4] were 7% and 100% (active), respectively. Also, the inhibition was 20% in experiment [2] and -8% in experiment [3]. Further, the result in experiment [5], in experiment [6], in experiment [7] and in experiment [8] was inactive.

With `COc1ccc(OC)c(NC(=O)C2c3ccccc3C(=O)N(CC(C)C)C2c2cccs2)c1` (stereo not drawn), the growth inhibition in experiment [1] is 66% (active); in experiment [4], 100% (active). The inhibition was 9% in experiment [2] and -5% in experiment [3]. Also, the outcome in experiment [5], in experiment [6], in experiment [7] and in experiment [8] was inactive.

Regarding `CC(C)(C)c1ccc(C(=O)N2CCC3(CC2)C(=O)N(CC(=O)NCC2CCCO2)CN3c2ccccc2)cc1` (stereo not drawn), the growth inhibition in experiment [1] and in experiment [4] was 100% (active) throughout. Besides, the figures for the inhibition in experiment [2] and in experiment [3] were 8% and 0%, respectively. The outcome in experiment [5], in experiment [6], in experiment [7] and in experiment [8] was inactive.

As for `CON(CCCN(C)C)C(=N)N`, the growth inhibition is -4% in experiment [1] and 92% (active) in experiment [4]. Also, the inhibition in experiment [2] is 3%; in experiment [3], 1%. The result in experiment [5], in experiment [6], in experiment [7] and in experiment [8] was inactive.

`CC(C)(C)COc1ccc2c(N)n[nH]c2c1`: the growth inhibition is 8% in experiment [1] and 90% (active) in experiment [4]. The results for the inhibition in experiment [2] and in experiment [3] were 31% and 4%, respectively. Moreover, the outcome in experiment [5], in experiment [6], in experiment [7] and in experiment [8] was inactive.

Turning to `Cc1ccccc1C1CCN(c2ccc(NC(=O)c3ccc(Cl)nc3)cc2)CC1`, the values for the growth inhibition in experiment [1] and in experiment [4] were 82% (active) and 92% (active), respectively. Also, the inhibition in experiment [2] is 43%; in experiment [3], -2%. Moreover, the outcome in experiment [5], in experiment [6], in experiment [7] and in experiment [8] was inactive.

Consider `Cc1nc(-c2nc(N3CCC(O)CC3)ncc2-c2ccsc2)sc1C`, for which the growth inhibition was 35% in experiment [1] and 83% (active) in experiment [4]. For the same compound, the inhibition was 6% in experiment [2] and -2% in experiment [3]. The outcome in experiment [5], in experiment [6], in experiment [7] and in experiment [8] was inactive.

`CN1CCC(NCc2ccc(-c3ccc(S(=O)(=O)NCc4ccccc4)s3)cc2)CC1`: the growth inhibition is 95% (active) in experiment [1] and 99% (active) in experiment [4]. Besides, the inhibition in experiment [2] is 77% (active); in experiment [3], -3%. In addition, the outcome in experiment [5], in experiment [6], in experiment [7] and in experiment [8] was inactive.

Take `COc1ccc(C=NNc2nc3ccccc3[nH]2)cc1O`: the growth inhibition was 13% in experiment [1] and 95% (active) in experiment [4]. Also, the inhibition in experiment [2] was 15%; in experiment [3], 0%. For the same compound, the result in experiment [5], in experiment [6], in experiment [7] and in experiment [8] was inactive.

In the case of `COc1ccccc1C1CC(c2ccccc2)=NN1C(=O)c1ccccc1` (stereo not drawn), the growth inhibition in experiment [1] was 93% (active); in experiment [4] it was 100% (active). The inhibition in experiment [2] is 13%; in experiment [3] it was -3%. The result in experiment [5], in experiment [6], in experiment [7] and in experiment [8] was inactive.

Turning to `COc1ccc(Cl)cc1NC(=O)Nc1ccc2c(c1)CCN(C1CCC1)CC2`, the growth inhibition was 19% in experiment [1] and 98% (active) in experiment [4]. Further, the inhibition is 38% in experiment [2] and -2% in experiment [3]. For the same compound, the outcome in experiment [5], in experiment [6], in experiment [7] and in experiment [8] was inactive.

On to `O=C(Nc1ccc(-c2ccccc2)cc1)Nc1cccc(Cn2nc(Cl)c(N3CCNCC3)cc2=O)c1`, for which the growth inhibition in experiment [1] was 79% (active); in experiment [4], 102% (active). Besides, the inhibition in experiment [2] was 15%; in experiment [3], -2%. Also, the outcome in experiment [5], in experiment [6], in experiment [7] and in experiment [8] was inactive.

Consider `O=c1cc(NCCCNCc2cccc(Oc3ccccc3)c2)[nH]c2ccccc12`, for which the values for the growth inhibition in experiment [1] and in experiment [4] were 67% (active) and 93% (active), respectively. In addition, the inhibition in experiment [2] was -4%; in experiment [3], -1%. Moreover, the result in experiment [5], in experiment [6], in experiment [7] and in experiment [8] was inactive.
